We go through 80 molecules from PubChem BioAssay AID720648 (The Scripps Research Institute Molecular Screening Center, 2013).

The whole screen tested about 370,000 compounds, of which about 3,100 (0.84%) were called active.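 The calls were made as follows: active = inhibition above the mean of compounds lying between control limits plus 3 SD, set per campaign (cut at about 8.5% in these data); inactive = the rest.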 The full list was thinned out, with actives kept by preference.

Sequence of Disintegrin and metalloproteinase domain-containing protein 17 (Homo sapiens) (P78536 215-824 limits assumed): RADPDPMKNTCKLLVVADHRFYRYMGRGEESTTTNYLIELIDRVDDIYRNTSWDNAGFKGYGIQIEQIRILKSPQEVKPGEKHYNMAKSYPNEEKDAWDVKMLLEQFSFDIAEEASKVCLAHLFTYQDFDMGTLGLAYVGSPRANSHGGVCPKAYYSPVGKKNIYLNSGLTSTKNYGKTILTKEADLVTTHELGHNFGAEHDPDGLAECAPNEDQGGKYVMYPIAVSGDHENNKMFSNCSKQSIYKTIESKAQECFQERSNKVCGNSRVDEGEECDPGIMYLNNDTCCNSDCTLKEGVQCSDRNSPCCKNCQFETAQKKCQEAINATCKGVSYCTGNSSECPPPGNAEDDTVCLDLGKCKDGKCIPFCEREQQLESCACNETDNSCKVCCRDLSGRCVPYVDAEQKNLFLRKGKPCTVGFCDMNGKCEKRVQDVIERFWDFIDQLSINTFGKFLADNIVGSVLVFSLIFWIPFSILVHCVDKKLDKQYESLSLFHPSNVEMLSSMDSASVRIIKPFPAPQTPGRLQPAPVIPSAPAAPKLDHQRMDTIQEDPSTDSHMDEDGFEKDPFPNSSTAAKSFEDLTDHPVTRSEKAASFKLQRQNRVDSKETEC

The assay has as its target Disintegrin and metalloproteinase domain-containing protein 17 (Homo sapiens) (UniProt P78536). In words: inhibition of ADAM17 peptide cleavage – biochemical, QFRET, primary screen (AID 720648).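 Also: 0% = DMSO-only wells as the low control.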 Conditions: recombinant ADAM17, EDANS/DABCYL FRET peptide cleavage; at 6.95 µM; active compounds read high.
The term inhibition denotes the change of the read-out against control, counted positive when it falls. Turning to `CCc1cccc(NC(=O)COC(=O)C2CCN(c3ccc(C(F)(F)F)cn3)CC2)c1`, the inhibition was 8.96% (active).
Under `O=C(CCl)NC1CCCCN(Cc2cccc(C(F)(F)F)c2)C1=O` (stereo not given) stands -6.37% (inactive); under `COc1cccc(NC(=O)C/C(C)=N/NC(=O)C2CCCCC2)c1`, -3.38% (inactive); under `CCOC(=O)c1cccc(NC(=O)CN(c2ccc(C)cc2)S(=O)(=O)c2c(C)noc2C)c1`, 7.3% (inactive).
Take `CC(C)c1ccc(NC(=S)NC2CC3C=CC2C3)cc1` (stereo not given): the inhibition was 1.36% (inactive).
Consider `COC(=O)[C@H](C(C)C)N(CCc1cn(Cc2ccccc2)nn1)S(=O)(=O)c1ccc(F)cc1Br`, for which the inhibition was -0.43% (inactive).
For `C=CC[C@H](CC(=O)N(CCO)Cc1ccccc1)C(=O)N[C@@H](COC(=O)[C@@H](CC=C)Cc1ccc(F)cc1)Cc1ccccc1` the value was 13.2% (active).
With `COc1ccc(C(=O)C2CCCN(C(=O)c3ccc(OC)o3)C2)c(C)c1` (stereo not given), the inhibition is -0.93% (inactive).
With `COc1ccc(CN(C(=O)c2cccs2)c2nccs2)cc1OC`, the inhibition was 0.3% (inactive).
`CN(Cc1ccc(F)cc1)C(=O)COc1ccc2ccccc2c1`: the inhibition is -3.83% (inactive).
In the case of `COC(=O)c1c(C)oc(C)c1S(=O)(=O)NCc1ccc(Cl)cc1`, the inhibition is -1.53% (inactive).
For `CCN(C(=O)[C@@H](C1CC1)[C@@H](O)c1ccc2ccccc2c1)c1ccccc1` the value was -1.62% (inactive).
Regarding `COc1ccc(C(=O)C2CCCN(S(=O)(=O)c3cccc(C)c3)C2)c(C)c1` (stereo not given), the inhibition is 12.6% (active).
Regarding `COc1ccc(Cn2cc(CN3[C@@H](CC(C)C)COc4cc(Br)ccc4S3(=O)=O)nn2)cc1`, the inhibition is 1.7% (inactive).
For `CN1C(=O)c2cc(NS(C)(=O)=O)ccc2OC[C@@H]2O[C@@H](CC(=O)NCc3ccc(-c4ccccc4)cc3)CC[C@H]21`, the inhibition is -3.9% (inactive).
Under `COCCCNC(=O)/C(C#N)=C/c1c(N2CCCCCC2)nc2ccccn2c1=O` stands -451% (inactive); under `COc1ccc(/C=C/C(=O)OCC(=O)N2CCN(S(=O)(=O)c3ccc(C)cc3C)CC2)cc1OC`, -6.61% (inactive).
Consider `O=C(CN1CCC(NC(=O)NCc2ccccc2)CC1)Nc1ccc2c(c1)OCCO2`, for which the inhibition was -4.62% (inactive).
With `COc1ccc(CNS(=O)(=O)c2cc(-c3cc(C)no3)ccc2C(C)C)cc1`, the inhibition was 3.19% (inactive).
`CC(=O)OC12CCCN(C1)/C(=C/c1ccncc1)C2` (stereo not given): the inhibition was -1.16% (inactive).
For `CCOC(=O)N1CCN(C(=O)C[C@@H]2C(=O)N(CCc3ccc(Cl)cc3)C3=CCCC[C@]32C(=O)OCC)CC1` the value was -1.27% (inactive).
Regarding `Cc1onc(C(=O)NN)c1-c1csc(COc2ccccc2)n1`, the inhibition is 9% (active).
Consider `CCOc1ccc(CCNC(=O)COC(=O)C2CCN(c3ccc(C(F)(F)F)cn3)CC2)cc1OCC`, for which the inhibition was -1.24% (inactive).
As for `COc1ccc(C(CNC(=O)c2cc(S(=O)(=O)Nc3cccc(C)c3)ccc2C)N2CCCC2)cc1` (stereo not given), the inhibition was 10.3% (active).
Turning to `C=CCC[C@@H](Cc1ccc(F)cc1)C(=O)OC[C@@H](C)NC(=O)[C@H](CC=C)CC(=O)N(CCO)Cc1ccccc1`, the inhibition is 0.31% (inactive).
With `Cc1ccc(S(=O)(=O)c2c(COC(=O)c3cccc(Cl)c3)c(-c3ccccc3)nn2C)cc1`, the inhibition was -0.5% (inactive).
For `C=CC[C@@H](Cc1ccc(F)cc1)C(=O)OC[C@H]1CCCN1C(=O)[C@H](CC=C)CC(=O)N(CCO)Cc1ccccc1` the value was 1.4% (inactive); for `COc1ccc(S[C@]2(C(=O)N(C)C)CC(=O)N(c3ccc(OC)cc3)[C@@H]2c2ccc(OC)cc2)cc1`, 3.23% (inactive); for `C[C@H](NC(=O)c1nc[nH]c1C(=O)NCC(=O)OC(C)(C)C)C(=O)OCc1ccccc1`, 0.33% (inactive).
Under `O=C1[C@H]2[C@@H](c3ccc(C(F)(F)F)cc3)N[C@]3(CCCN(Cc4ccc(Br)cc4)C3=O)[C@H]2C(=O)N1Cc1ccccc1` stands 13.7% (active).
For the molecule `CCOC(=O)c1csc(NC(=O)C2CCCN(S(=O)(=O)c3ccc(Cl)s3)C2)n1` (stereo not given), the inhibition was 1.07% (inactive).
Under `O=C(NCCc1c[nH]c2ccccc12)OCc1cn(-c2c(F)cccc2F)nn1` stands -1.78% (inactive).
`C[C@H]1CN(c2ccc(Br)cc2)C(=O)[C@@H]1CC(=O)Nc1ccc(Br)cc1`: the inhibition is -0.38% (inactive).
In the case of `O=C1[C@H]2[C@@H](c3ccc(C(F)(F)F)cc3)N[C@]3(CCCN(Cc4ccc(Cl)cc4)C3=O)[C@H]2C(=O)N1Cc1ccccc1`, the inhibition was 6.3% (inactive).
Regarding `COc1cc(NC(=O)CCS(=O)(=O)c2ccc3c(c2)oc(=O)n3C)cc(OC)c1`, the inhibition is 8.71% (active).
For `COc1ccc(Cl)cc1NC(=O)COC(=O)c1ccc(Br)o1` the value was -0.97% (inactive); for `CC[C@@]12C(=O)N(c3ccccc3)C(=O)N1[C@H](c1ccc(Br)cc1)[C@@H]1C(=O)N(C(C)(C)C)C(=O)[C@@H]12`, 8.73% (active); for `Cc1cc(NC(=O)CN2C(=O)NC(CC(C)C)C2=O)no1` (stereo not given), 10.8% (active).
Take `C[C@@H]1CN([C@@H](C)CO)C(=O)c2cccc(NC(=O)Nc3cccc4ccccc34)c2O[C@H]1CN(C)S(=O)(=O)c1ccccc1F`: the inhibition is -10.5% (inactive).
Regarding `COc1ccccc1CC1(C)C(=O)Nc2ccc(OC(F)(F)F)cc21` (stereo not given), the inhibition was 6.39% (inactive).
For `CC(C)Oc1cc(F)ccc1-c1cc(C(=O)Nc2cccc(Cl)c2)[nH]n1` the value was 12.5% (active); for `CCn1c(SCC(=O)N/N=C/c2ccccc2OCC(=O)O)nnc1-c1ccc(C(C)(C)C)cc1`, -1.28% (inactive); for `Cc1ccc(Cn2cc(COC(=O)N(C)Cc3ccccc3)nn2)cc1`, -1.03% (inactive).
For `Cc1cccc(C(=O)Nc2c(-c3ccc(F)cc3)nc3ncccn23)c1`, the inhibition is -94.5% (inactive).
As for `CCOC(=O)N1CCN(C(=O)C[C@H]2C[C@@]3(C(=O)OC)C(=C[C@H](C(C)(C)C)O[C@@H]3C)N(Cc3ccc(Cl)cc3Cl)C2=O)CC1`, the inhibition is 2.67% (inactive).
As for `C=CCOC/C=C/C#CCN(CC=C)Cc1ccc(OC)cc1OC`, the inhibition was -0.84% (inactive).
Take `COc1cccc(C2CC(c3ccccc3)=NN2S(=O)(=O)c2ccccc2)c1OC` (stereo not given): the inhibition was 14% (active).
For `O=C(CCCCCN1C(=O)C2C3C=CC(C3)C2C1=O)Nc1ccccc1` (stereo not given) the value was 4.34% (inactive); for `O=C(COc1ccccc1)Nc1nonc1NC(=O)COc1ccccc1`, -4.34% (inactive).
Take `O=C(NCCCn1ccnc1)Nc1ccc(Cl)cc1Cl`: the inhibition was -2.99% (inactive).
Turning to `Cc1cc(C)nc(NC(=S)N2CCN(c3ccc(C(F)(F)F)cn3)CC2)c1`, the inhibition is -0.9% (inactive).
For `CC[C@@H](CCC(=O)N(c1ccccc1)c1ccccc1)C1CC1` the value was -3.63% (inactive); for `O=C(C[C@H]1C(=O)N(c2ccc(F)c(F)c2)C[C@@H]1Cc1ccccc1)Nc1ccccc1`, 9.24% (active); for `CCOc1ccc(S(=O)(=O)NCCSc2ccccc2)cc1`, 6.1% (inactive).
As to `CCCN(CC(=O)NC(=O)NC1CCCCC1)CC(=O)Nc1cc(Cl)ccc1Cl`, the inhibition is 9.13% (active).
For the molecule `C=CCN1[C@@H](Cc2ccccc2)COc2cccc(N3CCSCC3)c2S1(=O)=O`, the inhibition was -1.76% (inactive).
As for `C=CCC[C@@H](Cc1ccc(F)cc1)C(=O)O[C@H](CNC(=O)[C@H](CC=C)CC(=O)N(CCO)Cc1ccccc1)c1ccccc1`, the inhibition is 13.4% (active).
Regarding `C=C1C(C(C)C)N(C)C2=NC(c3ccccc3)CC(=O)N12` (stereo not given), the inhibition was -5.62% (inactive).
For `COc1cc(C(=O)NNC(=O)c2ccc(S(=O)(=O)N3CCCCC3)cc2)cc(OC)c1OC`, the inhibition was 0.14% (inactive).
In the case of `CCCCn1ccnc1C(=O)c1cccc(S(=O)(=O)N2c3ccccc3CC2C)c1` (stereo not given), the inhibition is 11.1% (active).
With `C=CCC[C@@H](Cc1ccc(F)cc1)C(=O)OC[C@H](Cc1c[nH]c2ccccc12)NC(=O)[C@@H](CC=C)CC(=O)N(CCO)Cc1ccccc1`, the inhibition was 20.9% (active).
For `Cc1cc(C(=O)NN=C/C=C/c2ccco2)n[nH]1` the value was -5.03% (inactive).
As for `CCOC(=O)C1(Cc2ccccc2)CCN(Cc2cn(C(C)=O)c3ccccc23)CC1`, the inhibition is -0.16% (inactive).
For `Cc1cccc(OCCCC(=O)Nc2ccc(S(=O)(=O)N3CCCC3)cc2)c1`, the inhibition was 3.89% (inactive).
In the case of `COc1cccc2c(O)cc(=O)n(C)c12`, the inhibition is -4.7% (inactive).
Take `Cc1cc(=O)[nH]c(SCC(=O)Nc2ccc(Cl)cc2C)n1`: the inhibition is 3.04% (inactive).
For the molecule `CN(C)Cc1cn(-c2ccc(-c3noc4c3C(=O)N(CC(=O)N3CCOCC3)CC4)cc2)nn1`, the inhibition is -1.12% (inactive).
For `C=C(C)COc1ccc(-c2n[nH]c(C)c2-c2ccccc2)c(O)c1` the value was 10.9% (active); for `Cc1ccc(Cn2cc(CN3[C@@H](C)COc4cc(Br)ccc4S3(=O)=O)nn2)cc1`, -2.3% (inactive).
For `COc1ccc(/C=C2\CC3(OC(C)=O)CCCN2C3)cc1` (stereo not given), the inhibition was -3.86% (inactive).
Consider `Cn1nc(C(F)(F)F)c(-c2ccc(F)cc2)c1NC(=O)CSCC(=O)O`, for which the inhibition is -2.02% (inactive).
Regarding `O=C(Nc1ccc(F)cc1)N1CCCC(c2nc3c(nnn3Cc3ccccc3Cl)c(=O)[nH]2)C1` (stereo not given), the inhibition is -4.29% (inactive).
Under `COc1ccccc1C(=O)NC(=S)NC12CC3CC(CC(C3)C1)C2` stands -0.66% (inactive); under `O=C(NCCCc1ccccc1)[C@H](Cc1ccccc1)NC1(C(=O)NCCc2c[nH]c3ccccc23)CCC1`, 3.66% (inactive); under `COC(C(=O)Nc1ccc(S(=O)(=O)Nc2ccc(C)c(C)c2)cc1)c1ccccc1` (stereo not given), 9.01% (active).
Regarding `CCOC(=O)[C@]12CCCC3=C1N(CCC3)C(=O)[C@@H](CC(=O)NCC13CC4CC(CC(C4)C1)C3)C2`, the inhibition was 0.7% (inactive).
Regarding `O=C1CCC2(CCC(c3ccc(Cl)cc3)CC2)N1CCO` (stereo not given), the inhibition is 1.61% (inactive).
Regarding `O=S1(=O)c2ccc(N3CCN(Cc4ccccc4F)CC3)cc2Oc2ccccc2CN1Cc1cn(Cc2ccc(Cl)cc2)nn1`, the inhibition is 7.88% (inactive).
On to `CCCCNC(=O)C[C@H]1C[C@@]2(C(=O)OC)C(=C[C@H](COCc3ccccc3)O[C@@H]2C)N(Cc2ccc(Cl)cc2Cl)C1=O`, for which the inhibition was 1.2% (inactive).
`CCC(CO)Nc1cccc2c1S(=O)(=O)N(Cc1cn(Cc3ccccc3C(F)(F)F)nn1)Cc1ccccc1O2` (stereo not given): the inhibition was -3.41% (inactive).
